Where “and” joins values, the source holds several entries; their conditions need not be identical. Identical values can stand only once. The whole screen tested about 220,000 compounds, of which about 2,000 (0.91%) were called active. Not shown: some 2% with an inconclusive outcome. The list is a sample of the results. Results with a measured potency or affinity are listed apart. A number with no mark means an inactive call. Cut-off read from the data, not from the text of the source: inconclusive = inhibition above about 80% without an active follow-up result; inactive = below that; test concentration not stated here.

In general, inhibition refers to the change of the read-out against control, counted positive when it falls.

This test in a line: M. tuberculosis H37Rv growth inhibitors, H37Rv strain (AID 1626).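 Note: bacteria incubated seven days before Alamar blue readout; 0% = bacteria only wells and 100% = bacteria with antibiotic wells.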 Conditions: hits give high values, concentration not given here.
Regarding `O=C(Nc1ccccn1)C12CC3CC(C1)CC(C(=O)Nc1ccccn1)(C3)C2`, the inhibition was -2.92%.

Take `O=C(Nc1nc(-c2nc3ccccc3s2)cs1)C1CC1`: the inhibition was 7.59%.

In the case of `c1ccc(-c2csc(Nc3cccnc3)n2)nc1`, the inhibition was 10.1%.

For `O=C(CCSc1ccccc1)Nc1nccs1`, the inhibition was 3.44%.

For `c1ccc(Nc2nc(-c3ccncc3)cs2)cc1`, the inhibition was 5.87%.

As for `O=C(CN1C(=O)CCC1=O)Nc1nc(-c2ccccn2)cs1`, the inhibition was 2.51%.

Take `O=C(CCS(=O)(=O)c1ccccc1)Nc1nc(-c2ccccn2)cs1`: the inhibition was 73.5%.

`O=C(Nc1nccs1)C12CC3CC(C1)CC(C(=O)Nc1nccs1)(C3)C2`: the inhibition is 1.25%.

On to `O=c1[nH]c(N2CCOCC2)nc2ncn(Cc3ccccc3)c12`, for which the inhibition is -3.03%.

On to `COc1ccc(NS(=O)(=O)c2ccc(Cl)c(C(=O)O)c2)cc1S(=O)(=O)N1CCCCC1`, for which the inhibition was -7.19%.

For `O=c1[nH]c(N2CCc3ccccc3C2)nc2c1CCC2`, the inhibition was -0.21%.

`CCOC(=O)N1CCN(c2ccc([N+](=O)[O-])cc2F)CC1C` (configuration not stated): the inhibition is 9.74%.

Regarding `CCCCn1c(CNC(C)=O)nc2ccccc21`, the inhibition is 1.64%.

For `COC(=O)c1[nH]c2cc(C)ccc2c1NC(=O)CN1CCN(c2ccccc2OC)CC1`, the inhibition was 45%.

Regarding `CCC(C)NC(=S)Nc1ccc(F)cc1` (configuration not stated), the inhibition was 0.18%.

Turning to `CCc1nnc(NC(=O)C(NC(=O)c2ccccc2Cl)C(C)C)s1` (configuration not stated), the inhibition is 3.06%.

Take `Cc1csc(NC(=O)C(NC(=O)c2ccccc2F)C(C)C)n1` (configuration not stated): the inhibition was 5.45%.

Consider `CCOC(=O)c1sc(=NC(=O)/C=C/c2ccccc2)n(C)c1C`, for which the inhibition is -0.27%.

In the case of `COc1ccc(/C(N)=N/OC(=O)c2ccc3c(c2)OCO3)cc1`, the inhibition was 3.21%.

Consider `O=[N+]([O-])c1cccc(Cl)c1CSc1ccccn1`, for which the inhibition was 0.94%.

Take `O=C(CCCn1cnc([N+](=O)[O-])n1)Nc1cccc(Cl)c1Cl`: the inhibition is 1.24%.

For the compound `O=[N+]([O-])c1ncn(Cc2ccccc2Cl)n1`, the inhibition was 3.07%.

On to `O=C(COC(=O)/C=C/c1ccccc1)Nc1cc(C(F)(F)F)ccc1N1CCOCC1`, for which the inhibition was -0.9%.

`CC(C)N(Cc1cn(C)nc1-c1cccc(Cl)c1)Cc1nccn1C`: the inhibition is 7.78%.

`CN1CCC(=NNC(=O)COc2ccc(Cl)cc2)CC1`: the inhibition is 2.45%.

As for `COc1ccccc1OCC(=O)NNc1c2ccccc2nc2ccccc12`, the inhibition was -2.19%.

Regarding `O=[N+]([O-])c1ccc2c(c1)oc1ccccc12`, the inhibition is -1.07%.

Take `Nc1ccc2oc3ccc(N)cc3c(=O)c2c1`: the inhibition was 3.5%.

As to `Cc1cc(NC(=O)c2ccc3c(c2)C(=O)N(CC(C)C)C3=O)no1`, the inhibition is 1.19%.

Turning to `COc1ccc(-c2noc(CSc3nnc(CCc4ccccc4)n3-c3ccccc3)n2)cc1OC`, the inhibition is 6.96%.

For the compound `Fc1cccc(COc2ccccc2CNc2ccccc2)c1`, the inhibition was 15.2%.

Take `CCOc1ccccc1CNc1ccc(O)cc1`: the inhibition is -6.88%.

Turning to `COc1ccc(-n2nnnc2SCC(=O)Nc2nc3c(s2)CCCC3)cc1`, the inhibition was -4.11%.

For `COc1ccc(C(=O)NCCN2C(=O)S/C(=C\c3cccnc3)C2=O)c(OC)c1OC`, the inhibition was 8.22%.

As for `Cc1cccc(OCCCc2c(C)n[nH]c2C)c1`, the inhibition was 1.52%.

As for `Cc1n[nH]c(C)c1CCCCOc1ccccc1`, the inhibition was -2.76%.

With `Cc1n[nH]c(C)c1CCCOc1ccccc1`, the inhibition was -17.6%.

As to `Cc1ccccc1OCCCc1c(C)n[nH]c1C`, the inhibition was 33%.

Regarding `Cc1n[nH]c(C)c1CCOc1ccc(C(C)C)cc1`, the inhibition was -3.37%.

Consider `Cc1cccc(C)c1OCCCCc1c(C)n[nH]c1C`, for which the inhibition is 78.5%.

With `Cc1nc(NC(=O)COC(=O)c2ccc(S(=O)(=O)N3CCc4ccccc4C3)cc2)c(Cl)cc1Cl`, the inhibition is -3.47%.

`COc1cc(NC(=S)N2CCC(C(O)(c3ccccc3)c3ccccc3)CC2)cc(OC)c1`: the inhibition is 4.64%.

As to `COc1ccccc1C(=O)NNC(=O)c1nn(Cc2ccccc2)c(=O)c2ccccc12`, the inhibition is 2.78%.

Take `Cc1[nH][nH]c(=O)c1N=Nc1ccc(Cl)cc1`: the inhibition is -0.49%.

On to `O=c1cc(CSCc2ccc(Cl)cc2)[nH]c(=O)[nH]1`, for which the inhibition is 7.09%.

As to `COc1cc2c(cc1NC(=O)CSc1nc3ccc(C)cc3[nH]1)oc1ccccc12`, the inhibition is 51.1%.

For `COc1cc2c(cc1NC(=O)CSc1ccccc1)oc1ccccc12`, the inhibition was 83%.

Turning to `COc1ccc(-c2cc(C(F)(F)F)n3nc(C(=O)Nc4c(C)n(C)n(-c5ccccc5)c4=O)cc3n2)cc1`, the inhibition is 8.28%.

As for `CCNc1nc(Cl)nc(NNC(=O)C(C)Oc2ccccc2)n1` (configuration not stated), the inhibition is 0.39%.

As to `CCN(c1ccc(NC(=O)CN2C(=O)NC3(CCOc4ccccc43)C2=O)cc1)C(C)C` (configuration not stated), the inhibition is -1.8%.

In the case of `N#CCSc1nnc(N)s1`, the inhibition was 8.52%.

In the case of `Nc1c2c(nc3ccn(-c4ccccc4)c(=O)c13)CCCCC2`, the inhibition was 11.1%.

For `Nc1c2c(nc3ccccc13)CCC2`, the inhibition is 3.36%.

Regarding `Cc1ccc(CNC(=O)C2CC(c3ccccc3F)=NO2)cc1` (configuration not stated), the inhibition is 0.74%.

With `CCOC(=O)CN(C#N)c1nc(C)cc(C)n1`, the inhibition was -5.87%.

Consider `COC(=O)CN(C#N)c1nc(N(C)C)nc(N(C)C)n1`, for which the inhibition is -2.49%.

On to `CCCCCCN1CCN(c2ccccc2Cl)CC1`, for which the inhibition was 4.25%.

In the case of `O=C(Nc1ccc(F)cc1F)Nc1ccccc1C(=O)NCCN1CCNC1=O`, the inhibition is -7.32%.

On to `CC(C)CCOCc1nc2sc3c(c2c(=O)[nH]1)CCC(C)C3` (configuration not stated), for which the inhibition is 5.08%.

For `CCOC(=O)c1nc2sc3c(c2c(=O)[nH]1)CCCC3`, the inhibition is 6.3% and 4.22%.

Consider `CCOC(=O)N1CCC(NC(=O)CS(=O)Cc2nc(-c3ccc(OC)c(OC)c3)oc2C)CC1` (configuration not stated), for which the inhibition is 1.72%.

`COc1ccc(Nc2cc(C)nc(NCc3ccccc3)n2)cc1`: the inhibition was 20.5%.

Regarding `Cc1cc(OC2CCCCC2)nc(NCc2ccccc2)n1`, the inhibition is 6.25%.

With `Cc1ccc(/C=N/Nc2cc(C)nc(NCc3ccccc3)n2)cc1`, the inhibition is -1.4%.

Consider `CCCCNc1cc(C)nc(NCc2ccccc2)n1`, for which the inhibition was 8.03%.

For `Cc1cc(N2CCCCC2)nc(NCc2ccccc2)n1`, the inhibition was 11.8%.

`Cc1cc(N/N=C/c2ccccc2)nc(NCc2ccccc2)n1`: the inhibition is 7.85%.

Take `COc1ccc(NC(=O)CCCCn2c(=O)[nH]c3ccccc3c2=O)cc1`: the inhibition is -8.84%.

For the compound `CCc1cc(C(=O)N2CCc3c([nH]c4ccccc34)C2c2ccc(OC)cc2F)no1` (configuration not stated), the inhibition was 1.56%.

As to `CC(=O)OC1c2ccccc2C(=O)N1Cc1ccccc1` (configuration not stated), the inhibition is -4.69%.

With `Cc1nc(SCC(=O)Nc2ccc(F)cc2)c2oc3ccccc3c2n1`, the inhibition was -5.02%.

For the compound `Cc1nc(SCCO)c2oc3ccccc3c2n1`, the inhibition was 10.1%.

On to `Fc1ccc(CSc2ncnc3c2oc2ccccc23)cc1`, for which the inhibition is 15.6%.

Regarding `Fc1cccc(CSc2ncnc3c2oc2ccccc23)c1`, the inhibition was 5.28%.

Regarding `CCc1nc2c(c(=O)c3ccccc3n2C)c(=O)n1CCc1ccc(OC)cc1`, the inhibition was 19.9%.

For `O=C(NCc1nc(-c2ccc(C(F)(F)F)cc2)no1)Nc1ccc(OC(F)(F)F)cc1`, the inhibition was -5.05%.

As for `O=C(NCc1nc(-c2ccc(C(F)(F)F)cc2)no1)Nc1ccc(F)cc1F`, the inhibition was 8.4%.

Consider `COc1ccc(N(C(=O)CNC(=O)c2cccs2)C(C(=O)NCC2CCCO2)c2ccccc2)cc1OC` (configuration not stated), for which the inhibition is -7.89%.

Take `O=C(c1ccc(F)cc1)N1CCN(c2ccc([N+](=O)[O-])cc2-n2cccc2)CC1`: the inhibition is 20.4%.

As to `Cc1ccc(C(=O)N2CCN(c3ccc([N+](=O)[O-])cc3-n3cccc3)CC2)cc1`, the inhibition is 33.7%.

For `COCC(C)NC(=S)NC(=O)c1cc(S(=O)(=O)N2CCOCC2)ccc1C` (configuration not stated), the inhibition was 4.56%.

Consider `COc1cccc(NC(C(=O)Nc2cccc(C(C)=O)c2)c2ccccc2)c1` (configuration not stated), for which the inhibition is 6.16%.

`Cc1cc(C)c2nc(Nc3nc(-c4ccccc4)cc(=O)[nH]3)nc(C)c2c1`: the inhibition is 2.35%.

On to `O=C(O)c1cn(C2CCCCC2)c2ccccc2c1=O`, for which the inhibition is -2.4%.

`CC1CCc2cc(F)cc3c(=O)c(C(=O)O)cn1c23` (configuration not stated): the inhibition is 14.4%.

For the compound `CCOC(=O)c1cn(C2CC2)c2c(F)c(F)c(F)cc2c1=O`, the inhibition was -2.19%.

Take `Cc1cccc(-c2cc(=O)c(C(=O)O)cn2-c2ccc(F)cc2F)c1`: the inhibition is -8.14%.

Turning to `Cc1c(-n2cc(C(=O)O)c(=O)c3cc(F)c(N4CCCC(O)C4)c(F)c32)c(=O)n(-c2ccccc2)n1C` (configuration not stated), the inhibition is -0.64%.

For `CCn1cc(C(=O)O)c(=O)c2cc(F)c(N3CCN(C(=S)NC(=O)c4ccc(F)cc4)CC3)cc21`, the inhibition is 15.9%.

Turning to `CC1CCCCC1NC(=O)COC(=O)CNC(=O)c1cccc(F)c1` (configuration not stated), the inhibition is -0.59%.

For `CP(=O)(O)CN1CCCCC1`, the inhibition was -1.04%.

Regarding `NS(=O)(=O)c1ccc(CCNC(=O)CSc2nc3ccccc3c(=O)n2CCN2CCOCC2)cc1`, the inhibition is -2.17%.

With `O=C(O)c1ccccc1C(=O)NCCc1c(C(=O)O)[nH]c2ccc(F)cc12`, the inhibition was -5.11%.

For the compound `Cc1ccc(NC(=S)NCCc2ccc(F)cc2)c(C)c1`, the inhibition is 6.97%.

Take `O=C(N/N=C/c1ccccc1F)NC1CCCCC1`: the inhibition is 6.4%.

Take `CNC(=S)NNC(=O)c1noc(C)c1C(=O)N1CCN(C(c2ccccc2)c2ccccc2)CC1`: the inhibition is 4.63%.

In the case of `O=C(NNC(=O)c1ccc(F)cc1F)c1ccc2c(c1)OCO2`, the inhibition is -6.81%.

(Values after PubChem BioAssay AID1626 (SRMLSC, 2009).)
